Results as given in PubChem BioAssay (NCI).
Where “and” joins values, the source holds several entries; their conditions need not be identical. Identical values can stand only once. About 83,000 compounds went through this panel and 20% of them were active in at least one assay; those are over-represented in the sample as a whole.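 Cells were grown in 96-well plates and exposed to the test compound at a single concentration for 48 hours; results are reported as percent growth, with values below 10 considered active.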 Calls of active or inactive are those of the source.

Key:
Assay in all cases: NCI-60 one-dose screen, 48 h (100 = growth as untreated, 0 = no growth, -100 = all killed)
HCT-15 colon = system: HCT-15 colon
HT29 colon = system: HT29 colon
SNB-75 CNS = system: SNB-75 CNS
SNB-19 CNS = system: SNB-19 CNS
U251 CNS = settings: 10 µM unless noted
PC-3 prostate = system: PC-3 prostate
SK-MEL-5 melanoma = system: SK-MEL-5 melanoma
UACC-62 melanoma = system: UACC-62 melanoma
LOX IMVI melanoma = settings: 10 µM unless noted
SK-MEL-28 melanoma = system: SK-MEL-28 melanoma
SK-MEL-2 melanoma = system: SK-MEL-2 melanoma
EKVX NSCLC = settings: 10 µM unless noted
SN12C renal = system: SN12C renal
UO-31 renal = system: UO-31 renal
TK-10 renal = system: TK-10 renal
ACHN renal = system: ACHN renal
CAKI-1 renal = system: CAKI-1 renal
A498 renal = system: A498 renal
CCRF-CEM leukemia = settings: 10 µM unless noted
MOLT-4 leukemia = system: MOLT-4 leukemia

## Oc1c(Cl)c2ccccc2c2ccccc12
HCT-15 colon; 10 µM unless noted
  growth: 112% (inactive)
HT29 colon; 10 µM unless noted
  growth: 103% (inactive)
SNB-75 CNS; 10 µM unless noted
  growth: 88.2% (inactive)
SNB-19 CNS; 10 µM unless noted
  growth: 99.1% (inactive)
U251 CNS
  growth: 113% (inactive)
PC-3 prostate; 10 µM unless noted
  growth: 97.5% (inactive)
SK-MEL-5 melanoma; 10 µM unless noted
  growth: 101% (inactive)
UACC-62 melanoma; 10 µM unless noted
  growth: 107% (inactive)
LOX IMVI melanoma
  growth: 98% (inactive)
SK-MEL-28 melanoma; 10 µM unless noted
  growth: 108% (inactive)
SK-MEL-2 melanoma; 10 µM unless noted
  growth: 96.9% (inactive)
EKVX NSCLC
  growth: 117% (inactive)
SN12C renal; 10 µM unless noted
  growth: 98.5% (inactive)
UO-31 renal; 10 µM unless noted
  growth: 91.8% (inactive)
TK-10 renal; 10 µM unless noted
  growth: 84.8% (inactive)
ACHN renal; 10 µM unless noted
  growth: 100% (inactive)
CAKI-1 renal; 10 µM unless noted
  growth: 111% (inactive)
A498 renal; 10 µM unless noted
  growth: 122% (inactive)
CCRF-CEM leukemia
  growth: 112% (inactive)

## COc1cc(NS(C)(=O)=O)ccc1Nc1c2ccccc2nc2ccccc12
HCT-15 colon; 10 µM unless noted
  growth: 29.4% [2.5 µM] (inactive)
HT29 colon; 10 µM unless noted
  growth: 43.4% [2.5 µM] (inactive)
SNB-75 CNS; 10 µM unless noted
  growth: 27.9% [2.5 µM] (inactive)
SNB-19 CNS; 2.5 µM
  growth: 14.5% (inactive)
SNB-19 CNS; 10 µM
  growth: -26% (active) and 28.9% (inactive) and 35.6% (inactive)
U251 CNS
  growth: 18.7% [2.5 µM] (inactive)
PC-3 prostate; 10 µM unless noted
  growth: 52.8% [2.5 µM] (inactive)
SK-MEL-5 melanoma; 10 µM unless noted
  growth: 3.48% [2.5 µM] (active)
UACC-62 melanoma; 2.5 µM
  growth: 29.1% (inactive)
UACC-62 melanoma; 250 µM
  growth: -86.2% (active) and -100% (active)
LOX IMVI melanoma
  growth: 23.8% [2.5 µM] (inactive)
SK-MEL-28 melanoma; 10 µM unless noted
  growth: 52.5% (inactive) and 63.7% (inactive) and 53.8% (inactive)
SK-MEL-2 melanoma; 10 µM unless noted
  growth: 96.5% [2.5 µM] (inactive)
EKVX NSCLC
  growth: 58.8% [2.5 µM] (inactive)
SN12C renal; 2.5 µM
  growth: 17.7% (inactive)
SN12C renal; 10 µM
  growth: 10.6% (inactive) [middle of 4 runs]
UO-31 renal; 10 µM unless noted
  growth: 34.3% [2.5 µM] (inactive)
TK-10 renal; 2.5 µM
  growth: 66.1% (inactive)
TK-10 renal; 250 µM
  growth: -95.2% (active) and -100% (active)
ACHN renal; 10 µM unless noted
  growth: 2.39% [2.5 µM] (active)
CAKI-1 renal; 10 µM unless noted
  growth: 16.3% [2.5 µM] (inactive)
CCRF-CEM leukemia
  growth: 3.36% [2.5 µM] (active)
MOLT-4 leukemia; 10 µM unless noted
  growth: 1.03% [2.5 µM] (active)

## O=C1N[C@H]2[C@H](CS[C@H]2CCCCC(=O)N(CCP(c2ccccc2)c2ccccc2)CCP(c2ccccc2)c2ccccc2)N1
HCT-15 colon; 10 µM unless noted
  growth: 78.6% (inactive)
HT29 colon; 10 µM unless noted
  growth: 59.3% (inactive)
SNB-75 CNS; 10 µM unless noted
  growth: 104% (inactive)
SNB-19 CNS; 10 µM unless noted
  growth: 75.7% (inactive)
U251 CNS
  growth: 50.8% (inactive)
PC-3 prostate; 10 µM unless noted
  growth: 71.7% (inactive)
SK-MEL-5 melanoma; 10 µM unless noted
  growth: 87.8% (inactive)
UACC-62 melanoma; 10 µM unless noted
  growth: 88.3% (inactive)
LOX IMVI melanoma
  growth: 76% (inactive)
SK-MEL-28 melanoma; 10 µM unless noted
  growth: 99.7% (inactive)
SK-MEL-2 melanoma; 10 µM unless noted
  growth: 81.3% (inactive)
EKVX NSCLC
  growth: 75.3% (inactive)
SN12C renal; 10 µM unless noted
  growth: 94.4% (inactive)
UO-31 renal; 10 µM unless noted
  growth: 77.3% (inactive)
TK-10 renal; 10 µM unless noted
  growth: 97.4% (inactive)
ACHN renal; 10 µM unless noted
  growth: 95.7% (inactive)
CAKI-1 renal; 10 µM unless noted
  growth: 99.2% (inactive)
A498 renal; 10 µM unless noted
  growth: 94.2% (inactive)
CCRF-CEM leukemia
  growth: 62.7% (inactive)
MOLT-4 leukemia; 10 µM unless noted
  growth: 82.8% (inactive)

## Nc1nc(N)c2nc(CNc3ccc(C(=O)NC(CCC(=O)O)C(=O)O)cc3)cnc2n1 (configuration not stated)
HCT-15 colon; 10 µM unless noted
  growth: 27% (inactive) and 26% (inactive)
HT29 colon; 10 µM unless noted
  growth: 32.5% (inactive) and 18.5% (inactive)
SNB-75 CNS; 10 µM unless noted
  growth: 64.3% (inactive) and 41.4% (inactive)
SNB-19 CNS; 10 µM unless noted
  growth: 51% (inactive) and 44.4% (inactive)
U251 CNS
  growth: 37.9% (inactive) and 26.9% (inactive)
PC-3 prostate; 10 µM unless noted
  growth: 43.3% (inactive) and 26.6% (inactive)
SK-MEL-5 melanoma; 10 µM unless noted
  growth: 24.6% (inactive) and 23.9% (inactive)
UACC-62 melanoma; 10 µM unless noted
  growth: 25.3% (inactive) and 24.3% (inactive)
LOX IMVI melanoma
  growth: 12% (inactive) and 13.1% (inactive)
SK-MEL-28 melanoma; 10 µM unless noted
  growth: 67% (inactive) and 96.9% (inactive)
SK-MEL-2 melanoma; 10 µM unless noted
  growth: 60.1% (inactive) and 58.9% (inactive)
EKVX NSCLC
  growth: 72.9% (inactive) and 44.4% (inactive)
SN12C renal; 10 µM unless noted
  growth: 25.6% (inactive) and 14.7% (inactive)
UO-31 renal; 10 µM unless noted
  growth: 13.6% (inactive) and 31.4% (inactive)
TK-10 renal; 10 µM unless noted
  growth: 54% (inactive) and 48.1% (inactive)
ACHN renal; 10 µM unless noted
  growth: 19.4% (inactive)
CAKI-1 renal; 10 µM unless noted
  growth: 25.9% (inactive) and 21.9% (inactive)
A498 renal; 10 µM unless noted
  growth: 45.4% (inactive) and 85.7% (inactive)
CCRF-CEM leukemia
  growth: 22.6% (inactive) and 29.9% (inactive)
MOLT-4 leukemia; 10 µM unless noted
  growth: 25.8% (inactive) and 31.5% (inactive)

## COc1ccccc1/C=C\C(=O)c1ccccc1
HCT-15 colon; 10 µM unless noted
  growth: 70.2% (inactive)
HT29 colon; 10 µM unless noted
  growth: 41.9% (inactive)
SNB-75 CNS; 10 µM unless noted
  growth: 77.8% (inactive)
SNB-19 CNS; 10 µM unless noted
  growth: 79.4% (inactive)
U251 CNS
  growth: 45.6% (inactive)
PC-3 prostate; 10 µM unless noted
  growth: 61.8% (inactive)
SK-MEL-5 melanoma; 10 µM unless noted
  growth: 72.3% (inactive)
UACC-62 melanoma; 10 µM unless noted
  growth: 77.2% (inactive)
LOX IMVI melanoma
  growth: 28.6% (inactive)
SK-MEL-28 melanoma; 10 µM unless noted
  growth: 94.9% (inactive)
SK-MEL-2 melanoma; 10 µM unless noted
  growth: 87.6% (inactive)
EKVX NSCLC
  growth: 85.2% (inactive)
SN12C renal; 10 µM unless noted
  growth: 76.8% (inactive)
UO-31 renal; 10 µM unless noted
  growth: 44.1% (inactive)
TK-10 renal; 10 µM unless noted
  growth: 104% (inactive)
ACHN renal; 10 µM unless noted
  growth: 77% (inactive)
CAKI-1 renal; 10 µM unless noted
  growth: 83.2% (inactive)
A498 renal; 10 µM unless noted
  growth: 101% (inactive)
CCRF-CEM leukemia
  growth: 11% (inactive)
MOLT-4 leukemia; 10 µM unless noted
  growth: 58.1% (inactive)

## O=C(Nc1c(Cl)cccc1Cl)Oc1cccc2cccnc12
HCT-15 colon; 10 µM
  growth: 27.9% (inactive)
HCT-15 colon; 100 µM
  growth: 18.3% (inactive)
HT29 colon; 10 µM
  growth: 79.4% (inactive)
HT29 colon; 100 µM
  growth: 55.3% (inactive)
SNB-75 CNS; 10 µM
  growth: 73.1% (inactive)
SNB-75 CNS; 100 µM
  growth: 20.8% (inactive)
SNB-19 CNS; 10 µM
  growth: 56.4% (inactive)
SNB-19 CNS; 100 µM
  growth: 25.8% (inactive)
U251 CNS
  growth: 19.5% [100 µM] (inactive)
PC-3 prostate; 10 µM
  growth: 41% (inactive)
PC-3 prostate; 100 µM
  growth: 19.3% (inactive)
SK-MEL-5 melanoma; 10 µM
  growth: 55.9% (inactive)
SK-MEL-5 melanoma; 100 µM
  growth: 14.4% (inactive)
UACC-62 melanoma; 10 µM
  growth: 20.2% (inactive)
UACC-62 melanoma; 100 µM
  growth: -74.8% (active)
SK-MEL-28 melanoma; 10 µM
  growth: 73.9% (inactive)
SK-MEL-28 melanoma; 100 µM
  growth: 38.5% (inactive)
SK-MEL-2 melanoma; 10 µM
  growth: 79.8% (inactive)
SK-MEL-2 melanoma; 100 µM
  growth: 25.9% (inactive)
EKVX NSCLC
  growth: -9.97% [100 µM] (active)
SN12C renal; 10 µM
  growth: 53.9% (inactive)
SN12C renal; 100 µM
  growth: 33.1% (inactive)
UO-31 renal; 10 µM
  growth: 17% (inactive)
UO-31 renal; 100 µM
  growth: 6.51% (active)
TK-10 renal; 10 µM
  growth: 58.8% (inactive)
TK-10 renal; 100 µM
  growth: 22.4% (inactive)
ACHN renal; 10 µM
  growth: 38.8% (inactive)
ACHN renal; 100 µM
  growth: 12.1% (inactive)
CAKI-1 renal; 10 µM
  growth: -9.81% (active)
CAKI-1 renal; 100 µM
  growth: 16.8% (inactive)
A498 renal; 10 µM
  growth: 98.2% (inactive)
A498 renal; 100 µM
  growth: 94.5% (inactive)
CCRF-CEM leukemia
  growth: 8.09% [100 µM] (active)
MOLT-4 leukemia; 10 µM
  growth: 16.6% (inactive)
MOLT-4 leukemia; 100 µM
  growth: 8.36% (active)
